12 compounds from PubChem BioAssay can be followed below.

Inconclusive results are not listed. The source made the active and inactive calls.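 Rule for the calls, unless noted: active = normalized viability below 100% at a tested concentration; inactive = the rest.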

Usually AC50 stands for the concentration at which the activity in the assay is half-maximal. As a reminder, the viability is a read-out of living cells in per cent, often relative to untreated cells.

A short description of assay [1]: growth inhibition of DIPG glioma cells, dose response, cell-based, SU-DIPG-XIII, MIPE5.0, CellTiter-Glo, qHTS (AID 1347064; cut-off not given, nearly all actives have AC50 up to about 23 µM;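 for AC50: cells exposed to compound for 48 hours before the viability read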). Conditions: SU-DIPG-XIII viability, CellTiter-Glo ATP luminescence. For orientation: In ATP-based viability assays light output follows the ATP content of the culture.
The nature of assay [2]: SU-DIPG-XXV glioma cell viability, MIPE5.0 library, qHTS (AID 1347068; cut-off not given, nearly all actives have IC50 up to about 30 µM). Background: Quantitative high-throughput screening tests each substance at several concentrations.
Assay [3] is described as follows: sensitizers of A549 cells to miR-34 induction, primary screen, imaging, A549 dox-inducible miR-34, nuclei and caspase counts (AID 1347080;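 active = compounds whose cell count with miR-34 switched on is under 0.7 times the count with it off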). Conditions: A549 miR-34 inducible, Hoechst nuclei count, 48 h.
The nature of assay [4]: modifiers of HSF1 nuclear foci, imaging, Selleck Cancer Library (AID 1347162; in the data active = plate-normalised HSF1 focus index below about 0.46). The note with it: human cells, at 10 µM; SSMD: measured here: HSF1 foci SSMD mean; cell count: measured here: cell number; plate-normalised HSF1 focus index: stronger effect = lower value.
Assay [5] can be described thus: survival rescue of mitochondrial mutant cells in low glucose, primary screen, MELAS cybrids, Rieske KO mouse fibroblasts, CellTiter-Glo (AID 1508586;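 active = mean z-score across replicates of 1.96 or higher in either the MELAS or the Rieske mutant cell line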;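 note: z relative to plate mean and SD of compound and empty wells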).
Assay [6] in a line: ovarian cancer cell viability with rucaparib, profiling panel, oncology-focused library, rucaparib conditional (AID 1508598). The note with it: patient-derived ovarian cancer cells, CellTiter-Glo viability, 144 h, stronger effect = lower value.
Assay [7] is described as follows: viability loss in pontine glioma line – cell-based, SU-DIPG-XXV, MIPE5.0, CellTiter-Glo, qHTS, dose response (AID 1347065; cut-off not given, nearly all actives have AC50 up to about 26 µM;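 note: cells exposed to compound for 48 hours before ATP readout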). Conditions: CellTiter-Glo ATP luminescence.
A short description of assay [8]: SU-DIPG-VI glioma cell viability, MIPE4.0 library, CellTiter-Glo luminescence, qHTS (AID 1347066; cut-off not given, nearly all actives have AC50 up to about 30 µM;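 note: cells exposed to compound for 48 hours before readout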). The note with it: CellTiter-Glo ATP luminescence.
Assay [9] can be described thus: JHH-DIPG-1 glioma cell viability, MIPE5.0 library, CellTiter-Glo luminescence, qHTS (AID 1347067; cut-off not given, nearly all actives have AC50 up to about 26 µM;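 note: cells exposed to compound for 48 hours before readout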). Conditions: JHH-DIPG-1 glioma viability, CellTiter-Glo ATP luminescence.
Setting [10] is: stronger effect = lower value, cell number ratio, induced over uninduced.
[11] abbreviates: measured here: relative caspase fold change +Dox/-Dox.
Setting [12] is: measured here: total cells with miR-34 induction, stronger effect = lower value.
[13] abbreviates: measured here: total cells without miR-34 induction.
Where [14] appears, read: MELAS cybrid survival, CellTiter-Glo 48 h, stronger effect = higher value.
Where [15] appears, read: Rieske KO mouse fibroblast survival, CellTiter-Glo 72 h.

Take `CCc1cc(Nc2nccc(-c3c(-c4ccc(OC)c(C(=O)Nc5c(F)cccc5F)c4)nc4ccccn34)n2)c(OC)cc1N1CCC(N2CCN(S(C)(=O)=O)CC2)CC1`: in [1], the half-maximal activity concentration (AC50) is 5.25 µM (active). In assay [2], the compound was classed as inactive. Moreover, the figures for the fold change in assay [3] (setting [10]) and in assay [3] (setting [11]) were 0.946 (inactive) and 1.23, respectively. The cell count came out at 6190 in assay [3] (setting [12]), 6540 in assay [3] (setting [13]) and 6760 in assay [4]. In assay [4], this compound displayed an SSMD of 2.41. Further, in assay [4], the plate-normalised HSF1 focus index was 1.12 (inactive). Also, the figures for the z-score in assay [5] (setting [14]) and in assay [5] (setting [15]) were 0.319 (inactive) and 0.793, respectively. The viability is 118% (inactive) in assay [6] (at 0.000305 µM, OCI-C5x cells, with rucaparib 10 µM, 100% = cells with rucaparib alone); 127% (inactive) in assay [6] (at 0.000305 µM, OCI-C5x cells, without rucaparib); 97.3% (active) in assay [6] (at 0.000305 µM, OCI-P5x cells, with rucaparib 20 µM, 100% = cells with rucaparib alone); 105% (inactive) in [6] (at 0.000305 µM, OCI-P5x cells, without rucaparib); 112% (inactive) in [6] (at 0.00122 µM, OCI-C5x cells, with rucaparib 10 µM, 100% = cells with rucaparib alone); 120% (inactive) in assay [6] (at 0.00122 µM, OCI-C5x cells, without rucaparib). Besides, the viability in [6] (at 0.00122 µM, OCI-P5x cells, with rucaparib 20 µM, 100% = cells with rucaparib alone) is 99.8% (active); in assay [6] (at 0.00122 µM, OCI-P5x cells, without rucaparib), 104% (inactive); in [6] (at 0.00488 µM, OCI-C5x cells, with rucaparib 10 µM, 100% = cells with rucaparib alone), 116% (inactive); in [6] (at 0.00488 µM, OCI-C5x cells, without rucaparib), 121% (inactive); in assay [6] (at 0.00488 µM, OCI-P5x cells, with rucaparib 20 µM, 100% = cells with rucaparib alone) it was 98.3% (active); in [6] (at 0.00488 µM, OCI-P5x cells, without rucaparib) it was 98.5% (active). The viability in assay [6] (at 0.0195 µM, OCI-C5x cells, with rucaparib 10 µM, 100% = cells with rucaparib alone) is 112% (inactive); in [6] (at 0.0195 µM, OCI-C5x cells, without rucaparib), 119% (inactive); in assay [6] (at 0.0195 µM, OCI-P5x cells, with rucaparib 20 µM, 100% = cells with rucaparib alone), 102% (inactive); in assay [6] (at 0.0195 µM, OCI-P5x cells, without rucaparib), 103% (inactive); in assay [6] (at 0.0781 µM, OCI-C5x cells, with rucaparib 10 µM, 100% = cells with rucaparib alone), 122% (inactive); in assay [6] (at 0.0781 µM, OCI-C5x cells, without rucaparib) it was 132% (inactive). For the same compound, the viability in [6] (at 0.0781 µM, OCI-P5x cells, with rucaparib 20 µM, 100% = cells with rucaparib alone) is 93.1% (active); in assay [6] (at 0.0781 µM, OCI-P5x cells, without rucaparib) it was 100% (inactive); in assay [6] (at 0.313 µM, OCI-C5x cells, with rucaparib 10 µM, 100% = cells with rucaparib alone), 174% (inactive); in [6] (at 0.313 µM, OCI-C5x cells, without rucaparib), 152% (inactive); in assay [6] (at 0.313 µM, OCI-P5x cells, with rucaparib 20 µM, 100% = cells with rucaparib alone) it was 103% (inactive); in [6] (at 0.313 µM, OCI-P5x cells, without rucaparib), 103% (inactive). In addition, the viability in [6] (at 1.25 µM, OCI-C5x cells, with rucaparib 10 µM, 100% = cells with rucaparib alone) was 178% (inactive); in assay [6] (at 1.25 µM, OCI-C5x cells, without rucaparib) it was 174% (inactive); in assay [6] (at 1.25 µM, OCI-P5x cells, with rucaparib 20 µM, 100% = cells with rucaparib alone) it was 97.9% (active); in [6] (at 1.25 µM, OCI-P5x cells, without rucaparib), 88.3% (active); in [6] (at 5 µM, OCI-C5x cells, with rucaparib 10 µM, 100% = cells with rucaparib alone), 176% (inactive); in [6] (at 5 µM, OCI-C5x cells, without rucaparib), 196% (inactive). Moreover, the viability in assay [6] (at 5 µM, OCI-P5x cells, with rucaparib 20 µM, 100% = cells with rucaparib alone) is 92.9% (active); in assay [6] (at 5 µM, OCI-P5x cells, without rucaparib), 90.5% (active).
Consider `Cc1cc(/C=c2/sc3nc4ccccc4n3c2=O)c(C)n1-c1ccccc1`, for which the AC50 in [7] was 20.9 µM (active). Moreover, the call in [8], in [9] and in assay [2] was inactive. The SSMD in [4] amounted to 3.08. In addition, the cell count in assay [4] came out at 7030. Besides, the plate-normalised HSF1 focus index in assay [4] is 1.18 (inactive).
Take `Nc1nc(-c2nn(Cc3ccccc3F)c3ncccc23)ncc1C1CC1`: the AC50 in [1] is 11.8 µM (active). In [2], the compound was called inactive.
For the compound `CN1CCC(COc2cnc(-c3cccc(Cn4nc(-c5cccc(C#N)c5)ccc4=O)c3)nc2)CC1`, the AC50 in assay [7] was 26.3 µM (active); in assay [9], 29.5 µM (active). In addition, the compound was classed as inactive in assay [8].
On to `CN(C)CCNC(=O)NC[C@H]1CC[C@@H]2[C@H](O1)c1cc(C(F)(F)F)ccc1N[C@H]2c1ccccc1`, for which the half-maximal activity concentration (AC50) in assay [7] is 0.186 µM (active).
For `CN1CCN(C(=O)c2ccc3cc(CCNc4ncnc5ccc(C#N)cc45)ccc3c2)CC1`, the figures for the AC50 in [7] and in assay [9] were 23.5 µM (active) and 20.9 µM (active), respectively.
Regarding `OCCOc1ccc(/C(=C(/CCCl)c2ccccc2)c2ccccc2)cc1`, the compound was called inactive in assay [1] and in assay [2].
Turning to `Nc1nccc(-c2c(-c3ccc(F)cc3)ncn2C2CCCCC2)n1`, the call in [1], in [9] and in assay [2] was inactive.
As to `C#Cc1cccc(Nc2ncnc3cc4c(cc23)OCCOCCOCCO4)c1`, the compound was called inactive in assay [1]. In addition, the values for the fold change in assay [3] (setting [10]) and in [3] (setting [11]) were 1.01 (inactive) and 0.44, respectively. Moreover, the figures for the cell count in assay [3] (setting [12]) and in assay [3] (setting [13]) were 7300 and 7200, respectively. Further, the z-score in assay [5] (setting [14]) is 0.219 (inactive); in assay [5] (setting [15]), 0.164.
In the case of `O=C(Nc1cnccc1Cl)N1CCN(Cc2ccc3c(c2)OC(F)(F)O3)CC1`, the outcome in assay [1] and in [2] was inactive.
On to `CC1=C2C[C@H]3[C@@H](CC[C@@H]4C[C@H](NS(C)(=O)=O)CC[C@@]43C)[C@@H]2CC[C@@]2(C1)O[C@@H]1C[C@H](C)CN[C@H]1[C@H]2C`, for which, in [7], the AC50 is 20.9 µM (active).
`Cc1nnn(C)c1-c1cnc2c3ccc(C(C)(C)O)cc3n([C@H](c3ccccc3)C3CCOCC3)c2c1`: the results for the AC50 in assay [7] and in assay [9] were 0.372 µM (active) and 8.33 µM (active), respectively.
